Our source for the Potency and outcome values is PubChem BioAssay (Tox21).

The structures appear in SMILES notation. “And” between values parts separate entries of the source, which are not always exact repeats. Identical values can stand only once. Records with an inconclusive call do not appear. The source holds several records for some structures; these can differ, active in one and inactive in another. The source made the active and inactive calls. Unless noted, calls follow the shape of the dose curve; as a rule, active = well fitted curve in the direction sought with a large enough effect in the repeat runs; inconclusive = weak or mixed curves; inactive = no such curve, though single readings can be large; an effect the other way counts as inactive or inconclusive.

Test [1] addresses Estrogen receptor (Homo sapiens) (UniProt P03372). As to the kind of experiment: qHTS assay to identify small molecule antagonists of the estrogen receptor alpha (ER-alpha) signaling pathway using the BG1 cell line in the presence of 0.1 nM 17-beta-estradiol (AID 1259244). Also: nearly all actives have a fitted effect of over 50% in size. In short, it runs like this: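 Estradiol at 0.1 nM (final) stimulates the endogenous ER-alpha of VM7Luc4E2 cells carrying an ERE-driven luciferase; compounds are co-incubated 22 h at 37C and luciferase output quantified by luminescence.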
In general terms: In qHTS, concentration-response curves come from the screen itself.

Test [2] can be described thus: qHTS assay to identify small molecule HDAC inhibitors (AID 1259364). Also: potency is read from the fitted curve at half-maximal effect.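 Also: wild-type HCT-116 cells with endogenous class I/II HDAC activity; nearly all actives have a fitted effect of over 45% in size.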 A digest of the protocol: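 Read-out: luminescence of HDAC-Glo I/II reagent, 30 min RT, reflecting class I/II deacetylase activity in whole HCT-116 cells pre-exposed 2 h to DMSO-dissolved compounds.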
Test [3] is described as follows: qHTS assay to identify small molecule HDAC inhibitors - cell viability counter screen (AID 1259365). Also: series mostly up to about 92 µM; nearly all actives have a fitted effect of over 50% in size. In short, it runs like this: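 Wild-type HCT-116 cells, 1,500/well, cultured overnight, then compound-treated 2 h at 37 C. Viability measured as ATP luminescence with CellTiter-Glo after 30 min at room temperature.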
A short description of test [4]: qHTS assay to identify small molecule agonists of the sonic hedgehog signaling (Shh) pathway - cell viability counter screen (AID 1259366). Also: nearly all actives have a fitted effect of over 50% in size. In short, it runs like this: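 NIH/3T3-derived Gli1-Luc reporter cells, 2,000 per well, received compound after 4 h and were treated about 23 h at 37C. Viability measured in the same wells by CellTiter-Fluor fluorescence after 1 h.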

A short description of test [5]: qHTS assay to identify small molecule antagonists of the sonic hedgehog signaling (Shh) pathway - cell viability counter screen (AID 1259367). Also: nearly all actives have a fitted effect of over 55% in size. A digest of the protocol:
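NIH/3T3-derived Gli1-Luc reporter cells (2,000 per well) rested 4 hr at 37 C, then received DMSO compounds plus conditioned medium. After 23 hr of treatment, CellTiter-Fluor was added for 1 hr at 37C and fluorescence read.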

A short description of test [6]: qHTS assay to identify small molecule agonists of the sonic hedgehog signaling (Shh) pathway (AID 1259368; calls by dose curve;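 also: NIH/3T3-derived 3T3Gli1-Luc cells carrying a stable Gli1-driven firefly luciferase reporter; series mostly up to about 92 µM; nearly all actives have a fitted effect of over 15% in size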). A digest of the protocol: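 A Gli1 transcriptional response element controlled firefly luciferase in 3T3Gli1-Luc cells. Compounds and a positive control were added 4 hr after plating, and cells were incubated a further 24 hr at 37 C before luminescence detection.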

The nature of test [7]: qHTS assay to identify small molecule antagonists of the sonic hedgehog signaling (Shh) pathway (AID 1259369; calls by dose curve; also: nearly all actives have a fitted effect of over 45% in size; also: potency is read from the fitted curve at half-maximal effect). In short, it runs like this: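 For antagonist detection, the reporter line received test compounds together with conditioned medium, incubated 24hr at 37 C, 5% CO2, then luminescence was recorded following 30min room-temperature luciferase reagent incubation.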
The nature of test [8]: qHTS assay to identify small molecule agonists of the androgen receptor (AR) signaling pathway in the presence of an antagonist - cell viability counter screen (AID 1259379).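 Also: MDA-kb2 human breast cancer cells carrying an MMTV luciferase reporter; series mostly up to about 92 µM; nearly all actives have a fitted effect of over 25% in size.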 A digest of the protocol:
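Seed MDA-kb2 at 3,000 cells/well; incubate 5 hr, 37C, 0% CO2. Add nilutamide to 3.0uM final, then pin compounds at 15 concentrations. Incubate 16 hr. Add CellTiter-Fluor at 15 hr, read fluorescence after 1 hr.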

The nature of test [9]: qHTS assay to identify small molecule agonists of the estrogen receptor beta (ER-beta) signaling pathway - cell viability counter screen (AID 1259380). Also: nearly all actives have a fitted effect of over 30% in size. Also: potency is read from the fitted curve at half-maximal effect. A digest of the protocol: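 CellTiter-Glo read, 30 min RT, same wells as bla assay; cells ER-beta-UAS-bla HEK293T; 16 hr compound, 37C; medium 2% charcoal-stripped FBS.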
Test [10] is described as follows: qHTS assay to identify small molecule antagonists of the estrogen receptor beta (ER-beta) signaling pathway - cell viability counter screen (AID 1259382).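 Also: HEK293T cells carrying ER-beta-UAS-bla reporter stimulated with estradiol; series mostly up to about 92 µM; nearly all actives have a fitted effect of over 55% in size.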 A digest of the protocol: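 In this multiplexed counter screen, cells were seeded at 2,000 per well in medium with 2% charcoal-stripped FBS and incubated 6 hr before compound and 1nM final E2 were added. Sixteen hours later, ATP-based luminescence reported viability.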

The target of test [11] is Estrogen receptor (Homo sapiens) (UniProt P03372). The test is described as follows: qHTS assay to identify small molecule agonists of the estrogen receptor alpha (ER-alpha) signaling pathway in the presence of an antagonist (AID 1259383; calls by dose curve; also: top concentration of the series differs between compounds; nearly all actives have a fitted effect of over 15% in size). In short, it runs like this:
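Stably transfected VM7Luc4E2 reporter cells, kept 5 days in charcoal-stripped serum, received ICI-182,780 at 10.0nM final before compound addition. Following 22hr incubation at 37C and 5% CO2, luciferase signal was read by luminescence.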

Test [12] can be described thus: qHTS assay to identify small molecule agonists or antagonists of the thyroid stimulating hormone receptor (TSHR) signaling pathway - wild type cell line counter screen (AID 1259384; calls by dose curve). In short, it runs like this:
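Wild-type HEK293 cells were plated 18 h at 37 C/5% CO2, pin-dosed with compound plus Ro20-1724 medium, held 30 min at room temperature, then given cAMP-d2 and anti-cAMP-cryptate; fluorescence was read after 1 h. Fifteen concentrations, triplicate.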

Test [13] has as its target Thyrotropin receptor (Homo sapiens) (UniProt P16473). The test is described as follows: qHTS assay to identify small molecule antagonists of the thyroid stimulating hormone receptor (TSHR) signaling pathway (AID 1259385; calls by dose curve; also: nearly all actives have a fitted effect of over 20% in size). In short, it runs like this:
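TSHR-HEK293 cells were plated and held 18 h at 37C/5% CO2, then given compound plus Ro20-1724 and stimulated with TSH at 1.5 ng/mL final. After 30 min at room temperature, cAMP was detected with cAMP-d2/anti-cAMP-cryptate (1 h) by fluorescence.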

Test [14] is described as follows: qHTS assay to identify small molecule agonists of the estrogen receptor alpha (ER-alpha) signaling pathway in the presence of an antagonist - cell viability counter screen (AID 1259386).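 Also: series mostly up to about 92 µM; cells exposed to compounds for 22 h at 37 °C before the viability read; nearly all actives have a fitted effect of over 30% in size.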 In short, it runs like this:
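Viability counter screen using VM7Luc4E2 (full-length ER-alpha, four ERE-luciferase). The cells were treated with compounds alongside ICI-182,780 10.0nM for 22hr, and live-cell protease fluorescence was quantified with CellTiter-Fluor.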

For test [15], the target named is Progesterone receptor (Homo sapiens) (UniProt P06401). The test is described as follows: qHTS assay to identify small molecule agonists of the progesterone receptor (PR) signaling pathway (AID 1346784; calls by dose curve; also: nearly all actives have a fitted effect of over 30% in size). A digest of the protocol: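 PR-UAS-bla HEK 293T cells (beta-lactamase reporter under UAS) in 2% charcoal-stripped FBS, dosed with 23 nL compound after 6 hr, incubated 16hr at 37C. LiveBLAzer B/G FRET substrate added, fluorescence read after 2 hours.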

For test [16] the target is unchanged. As to the kind of experiment: qHTS assay to identify small molecule antagonists of the progesterone receptor (PR) signaling pathway (AID 1346795; active = well fitted inhibition curve with a large enough effect in the signal ratio in the repeat runs, not every such curve was filed as active; the % refers to the signal ratio). A digest of the protocol: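 PR-UAS-bla HEK293T cells with beta-lactamase reporter under UAS control, in 2% charcoal-stripped FBS, treated with compounds plus 1 nM promegestone (R5020, final) for 16 hr at 37C. Read-out: FRET beta-lactamase substrate fluorescence after 2 hr at room temperature.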

A short description of test [17]: qHTS assay to identify small molecule antagonists of the progesterone receptor (PR) signaling pathway - cell viability counter screen (AID 1346798). Also: series mostly up to about 92 µM; nearly all actives have a fitted effect of over 50% in size. A digest of the protocol: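 PR-UAS-bla HEK293T cells, 3,000/well in 2% charcoal-stripped FBS medium, dosed with compounds plus R5020 agonist and incubated 16 h at 37C. Viability then measured in the same wells by CellTiter-Glo luminescence after 30 min at RT.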

The target in test [18] is Estrogen receptor beta (Homo sapiens) (UniProt Q92731). As to the kind of experiment: qHTS assay to identify small molecule agonists of the estrogen receptor beta (ER-beta) signaling pathway (AID 1259377; active = well fitted activation curve with a large enough effect in the signal ratio in the repeat runs, not every such curve was filed as active; the % refers to the signal ratio). In short, it runs like this:
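ER-beta-UAS-bla HEK293T cells in medium with 2% charcoal-stripped FBS were exposed to compounds for 16 h at 37C. Beta-lactamase reporter activity was read as fluorescence after 2 h with LiveBLAzer B/G FRET substrate at room temperature.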

Chain of Thyrotropin receptor (Homo sapiens) (P16473 whole entry, looked up): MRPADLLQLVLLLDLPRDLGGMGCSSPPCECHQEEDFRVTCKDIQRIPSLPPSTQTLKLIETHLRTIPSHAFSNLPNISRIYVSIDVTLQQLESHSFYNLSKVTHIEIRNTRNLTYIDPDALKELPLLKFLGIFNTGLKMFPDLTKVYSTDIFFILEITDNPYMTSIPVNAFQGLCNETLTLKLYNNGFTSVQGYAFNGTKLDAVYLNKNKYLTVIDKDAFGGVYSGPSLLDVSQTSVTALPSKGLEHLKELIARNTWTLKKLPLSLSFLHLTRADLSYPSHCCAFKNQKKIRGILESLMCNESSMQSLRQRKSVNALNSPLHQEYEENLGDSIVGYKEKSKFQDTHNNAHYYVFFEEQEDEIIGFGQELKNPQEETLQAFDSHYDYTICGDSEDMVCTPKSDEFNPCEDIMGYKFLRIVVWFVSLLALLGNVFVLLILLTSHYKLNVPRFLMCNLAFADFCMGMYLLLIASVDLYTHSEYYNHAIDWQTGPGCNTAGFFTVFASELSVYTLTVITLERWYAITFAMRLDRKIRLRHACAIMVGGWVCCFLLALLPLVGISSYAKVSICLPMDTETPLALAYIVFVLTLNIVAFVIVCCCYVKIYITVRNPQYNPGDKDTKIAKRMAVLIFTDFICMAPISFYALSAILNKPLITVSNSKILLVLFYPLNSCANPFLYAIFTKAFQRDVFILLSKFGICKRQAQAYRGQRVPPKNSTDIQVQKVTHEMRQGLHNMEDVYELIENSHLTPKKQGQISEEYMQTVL
Chain of Estrogen receptor (Homo sapiens) (P03372 whole entry, looked up): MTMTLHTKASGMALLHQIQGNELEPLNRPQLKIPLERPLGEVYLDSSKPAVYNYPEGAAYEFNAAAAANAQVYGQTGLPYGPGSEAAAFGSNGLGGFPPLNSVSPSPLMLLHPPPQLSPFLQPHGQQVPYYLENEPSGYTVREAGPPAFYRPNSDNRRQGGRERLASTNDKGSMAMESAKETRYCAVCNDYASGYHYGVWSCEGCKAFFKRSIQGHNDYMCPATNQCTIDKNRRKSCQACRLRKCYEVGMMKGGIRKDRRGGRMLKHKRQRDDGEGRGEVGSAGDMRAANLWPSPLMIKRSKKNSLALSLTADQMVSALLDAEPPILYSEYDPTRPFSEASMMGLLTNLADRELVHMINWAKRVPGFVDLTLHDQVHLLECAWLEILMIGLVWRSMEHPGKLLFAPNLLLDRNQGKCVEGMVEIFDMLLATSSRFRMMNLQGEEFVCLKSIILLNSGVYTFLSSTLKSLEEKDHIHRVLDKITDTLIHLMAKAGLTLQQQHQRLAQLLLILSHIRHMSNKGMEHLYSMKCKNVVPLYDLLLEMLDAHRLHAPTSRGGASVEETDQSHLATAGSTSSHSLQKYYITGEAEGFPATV
Chain of Estrogen receptor beta (Homo sapiens) (Q92731 whole entry, looked up): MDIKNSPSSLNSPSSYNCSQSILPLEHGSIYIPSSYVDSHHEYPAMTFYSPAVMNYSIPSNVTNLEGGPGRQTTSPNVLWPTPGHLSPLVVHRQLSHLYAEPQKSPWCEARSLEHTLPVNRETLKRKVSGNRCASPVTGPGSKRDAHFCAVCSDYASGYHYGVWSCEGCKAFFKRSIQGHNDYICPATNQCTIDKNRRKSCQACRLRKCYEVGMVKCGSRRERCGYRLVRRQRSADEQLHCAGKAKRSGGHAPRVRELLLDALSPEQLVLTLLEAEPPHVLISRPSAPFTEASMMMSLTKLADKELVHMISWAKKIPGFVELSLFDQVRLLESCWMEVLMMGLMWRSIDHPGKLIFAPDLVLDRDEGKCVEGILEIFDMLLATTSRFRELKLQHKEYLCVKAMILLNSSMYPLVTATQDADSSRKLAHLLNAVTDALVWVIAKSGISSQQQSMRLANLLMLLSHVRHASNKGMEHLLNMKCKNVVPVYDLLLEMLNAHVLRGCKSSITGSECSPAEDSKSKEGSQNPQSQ
Chain of Progesterone receptor (Homo sapiens) (P06401 whole entry, looked up): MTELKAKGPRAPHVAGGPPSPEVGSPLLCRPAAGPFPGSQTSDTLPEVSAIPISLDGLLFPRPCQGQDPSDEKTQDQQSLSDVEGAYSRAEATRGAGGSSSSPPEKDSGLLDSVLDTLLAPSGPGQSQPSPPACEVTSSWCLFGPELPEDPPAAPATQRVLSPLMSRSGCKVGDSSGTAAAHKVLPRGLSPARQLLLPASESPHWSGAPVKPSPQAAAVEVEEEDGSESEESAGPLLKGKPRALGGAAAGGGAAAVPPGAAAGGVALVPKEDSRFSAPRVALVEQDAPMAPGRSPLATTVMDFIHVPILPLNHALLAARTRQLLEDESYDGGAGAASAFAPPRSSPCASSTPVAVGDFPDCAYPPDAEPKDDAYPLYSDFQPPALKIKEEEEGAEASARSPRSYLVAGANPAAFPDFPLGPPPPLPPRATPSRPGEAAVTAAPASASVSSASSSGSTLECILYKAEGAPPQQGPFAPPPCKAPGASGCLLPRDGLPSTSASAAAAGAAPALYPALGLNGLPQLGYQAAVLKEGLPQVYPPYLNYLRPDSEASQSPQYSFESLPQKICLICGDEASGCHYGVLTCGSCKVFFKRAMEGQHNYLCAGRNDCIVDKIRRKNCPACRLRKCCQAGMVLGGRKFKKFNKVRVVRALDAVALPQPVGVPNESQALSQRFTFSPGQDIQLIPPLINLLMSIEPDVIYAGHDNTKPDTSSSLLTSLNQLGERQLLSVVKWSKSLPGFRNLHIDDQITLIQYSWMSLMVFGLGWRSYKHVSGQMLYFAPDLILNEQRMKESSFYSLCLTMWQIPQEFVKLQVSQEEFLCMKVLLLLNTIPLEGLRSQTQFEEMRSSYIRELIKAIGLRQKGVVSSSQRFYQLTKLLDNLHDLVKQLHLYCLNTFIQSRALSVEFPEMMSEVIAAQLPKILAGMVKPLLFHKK

As for `CC(C)N1C(=O)c2ccccc2NS1(=O)=O`, the Potency result in test [1], in test [2], in [4], in test [5], in test [7] and in test [9] was “inactive” in each case. In addition, the Potency result in test [10], in [11], in [13], in [16] and in [17] was “inactive” in each case. Besides, the outcome in test [3], in test [6], in [8], in [12], in test [14] and in test [15] was inactive.
`CC(C)=C[C@@H]1[C@@H](C(=O)OCc2coc(Cc3ccccc3)c2)C1(C)C`: the Potency entry in test [1], in [2], in [4], in test [5], in test [9] and in test [10] was “inactive” throughout. Besides, the Potency entry in test [11], in test [16] and in [17] was “inactive” each time. Moreover, the result in [3], in [6], in test [8], in test [14] and in test [15] was inactive.
On to `O=NN1CCCCCCC1`, for which the Potency result in test [1], in [2], in [4], in [5], in test [7] and in test [9] was “inactive” in each case. Moreover, the Potency result in test [10], in [11], in test [13], in test [16] and in test [17] was “inactive” in each case. Also, the compound was classed as inactive in test [3], in [6], in test [8], in [14] and in [15].
`CC(C)OC(=O)Nc1ccccc1`: the Potency entry in test [1], in test [4], in test [5], in [7], in test [9] and in [10] was “inactive” throughout. The Potency result in test [11], in [13], in test [16] and in [17] was “inactive” throughout. The Potency in [2] is 27.4 µM (active) and 24.3 µM (active). Further, the result in test [3], in [6], in test [8], in test [14] and in test [15] was inactive.
For the compound `Cc1cc(-c2cc(C)c(N)c(C)c2)cc(C)c1N`, the Potency entry in test [1], in [2], in [4], in test [5], in test [10] and in [11] was “inactive” throughout. In [17], the Potency result is “inactive”. Further, the compound was classed as inactive in test [3], in test [6], in test [8], in test [12], in test [14] and in test [15]. Besides, the Potency in test [7] is 2.74 µM (active) and 21.3 µM (active).
For the compound `CCCCCCCCCl`, the Potency entry in [1], in test [2], in [4], in test [5], in test [7] and in test [18] was “inactive” in each case. Besides, the Potency result in [9], in test [10], in test [11] and in test [17] was “inactive” in each case. In addition, the compound was classed as inactive in test [3], in [6], in test [8], in test [14] and in test [15].
On to `NCCc1ccc(O)cc1`, for which the Potency result in test [1], in [2], in test [4], in test [5], in test [7] and in test [18] was “inactive” in each case. In addition, the Potency result in [10], in test [11], in test [13], in test [16] and in test [17] was “inactive” throughout. For the same compound, the compound was called inactive in test [3], in test [6], in [8], in test [14] and in test [15]. Also, the Potency in test [9] is 60.6 µM (active) and inactive.
Take `COP(N)(=O)SC` (configuration not stated): the Potency result in [1], in test [2], in test [4], in test [5], in test [7] and in test [18] was “inactive” in each case. The Potency result in [9], in test [10], in [11], in [13], in [16] and in [17] was “inactive” in each case. The compound was classed as inactive in test [3], in test [6], in test [8], in test [14] and in [15].
For the compound `Cc1ccc(N)cc1N`, the Potency result in test [1], in test [2], in test [4], in test [5], in [7] and in test [18] was “inactive” in each case. For the same compound, the Potency result in test [9], in test [10], in test [11], in test [13], in test [16] and in test [17] was “inactive” throughout. The outcome in test [3], in test [8], in test [14] and in test [15] was inactive.
